# Source: PubChem BioAssay (NCI)
# This is part of a sample that, as a whole, favours compounds with a hit. Of some 83,000 tested, about 20% had one in any assay.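 Single-concentration screen, 48 h exposure, 96-well plates. Endpoint: percent growth. Below 10 = active.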 Unmarked numbers belong to inactive results. The source made the active and inactive calls.
# Test system: OVCAR-8 ovarian
# Test: NCI-60 one-dose screen, 48 h (100 = growth as untreated, 0 = no growth, -100 = all killed)
# Conditions: 10 µM unless noted
# Experimental: Growth inhibition of the OVCAR-8 human tumor cell line is measured as a screen for anti-cancer activity. Cells are grown in 96 well plates and exposed to the test compound for 48 hours. Compounds are tested at a single concentration, which is 10^-5 M for most compounds. The reported endpoint is percent growth (GI% or GIPRCNT), where numbers from 0 - 100% represent growth inhibition, and numbers from -100% - 0 represent cell death. For example, a value of 40 represents 60% growth inhibition. A value of 0 means no net growth occurred over the course of the experiment. A value of -40 indicates 40% of cells at the beginning of the experiment died by the end of the experiment. A value of -100 means all cells are dead at the end of the experiment.
# NCI-60 Human Tumor Cell Lines Screen was performed using the standard one-dose NCI protocol, which is described in more detail at https://dtp.cancer.gov/discovery_development/nci-60/default.htm.
# Compounds with GIPRCNT values below 10 were considered active. Activity score was based on GIPRCNT using the following formula: […]
# Score is 0 for GIPRCNT values of 100 or above, 50 for GIPRCNT values of 0, and 100 for GIPRCNT values of -100.
row,SMILES,growth
1,O=C(N/N=C/[C@H](O)[C@@H](O)[C@@H](O)[C@H](O)CO)c1ccc(NC(=O)c2cccnc2)cc1,105%
2,O=CN1N=C(c2ccc(Nc3ccnc4cc(Cl)ccc34)cc2)CC1c1ccccc1 (stereo not given),51.8%
3,CC(=O)CC(c1cccs1)c1c(-c2ccccc2)[nH]c2ccccc12 (stereo not given),92.5%
4,CCOc1c(B(O)O)cccc1-c1nc2ccc3[nH]ncc3c2c2c1CCCC2,65%
5,CCOC(=O)NCCc1ccccc1,108%
6,O=C(CCN1C(=O)/C(=C/c2ccc(O)cc2)SC1=S)Nc1ccc(Cl)cc1,97%
7,CNc1nc2c(s1)C(c1cccc(F)c1)CC(=O)N2 (stereo not given),102%
8,CC(=O)OC[C@H]1OC(Sc2sc(C(=O)c3ccc(Cl)cc3)c(N)c2-c2nc3ccccc3s2)[C@H](OC(C)=O)[C@@H](OC(C)=O)[C@@H]1OC(C)=O (stereo not given in full),72.6%
9,C/C(=N/NC(N)=S)c1sc(Nc2cccc(Cl)c2)nc1C,97.5%
10,O=C(CSc1nccc(Nc2ccc(S(=O)(=O)Nc3nccs3)cc2)n1)c1ccc(C(F)(F)F)cc1,96.2%
11,COc1ccc(OC)c(/C=C/C(=O)N/N=C/c2ccc(Cl)cc2)c1,21%
12,CCOC(=O)C1=C(N)Oc2c(sc3c(C)cccc23)C1c1ccc(OC)cc1 (stereo not given),46.6%
13,NCCNc1nc2ccccc2c2c(=O)c3cc(F)ccc3sc12,79.2%
14,O=[N+]([O-])c1ccc(Cl)c(-c2cc(CCCCO)on2)c1,105%
15,COc1cccc(-c2nc(-c3ccc(NC(=O)C(C)C)cc3)[nH]c2-c2ccnc(Br)c2)c1,38.1%
16,O=C(Nc1ccc(F)cc1F)c1cc(F)ccc1O,14.9%
17,c1ccc2c(-c3nc(-c4c[nH]c5ccncc45)cs3)c[nH]c2c1,60.2%
18,CCC12CCC[N+]3([O-])CCC4(C(=Nc5ccccc54)C(O)(C(=O)OC)C1)C23 (stereo not given),102%
19,COc1ccc(CNC(=O)[C@H](O)[C@@H](N)Cc2ccccc2)cc1,108%
20,COc1ccc(/C=C/c2c(C(=O)/C=C/c3ccc(C(F)(F)F)cc3)c(C)nc3ccccc23)cc1,9.68% (active)

row,SMILES,growth
1,O=C(CCN1C(=O)/C(=C/c2ccc(O)cc2)SC1=S)Nc1ccccc1,94.6%
2,C=C(C)[C@@H]1CC[C@]2(N=C=O)CC[C@]3(C)[C@H](CC[C@@H]4[C@@]5(C)Cc6c([nH]c7ccccc67)C(C)(C)[C@@H]5CC[C@]43C)[C@@H]12,70.7%
3,COc1c(B(O)O)cc(C)cc1-c1nc2ccc3[nH]ncc3c2c2c1CCCC2,53.3%
4,COc1ccc2sc3c(NCCCN(C)C)nc4ccccc4c3c(=O)c2c1,61.9%
5,O=C(Nc1nc2ccc(F)cc2s1)c1cccnc1Nc1ccc(Cl)cc1Cl,19.5%
6,Cc1nc2cnc(N)c(C#Cc3cncc(C(=O)Nc4ccc(CN5CCN(C)CC5)c(C(F)(F)F)c4)c3)c2nc1C,10.4%
7,C[C@H]1[C@H]2[C@H]3CC[C@@H]4[C@@]5(C)CC[C@H](O)C(C)(C)[C@@H]5CC[C@@]4(C)[C@]3(C)CC[C@]23CO[C@]1(C)[C@@H](C(=O)/C=C\c1cccnc1)C3,35.1%
8,NC1=C(c2nn[nH]n2)C(c2ccccc2Cl)c2ccc3ccccc3c2O1 (stereo not given),86%
9,COc1ccccc1/C=C1\Oc2cc(OCCN3CCC(Cc4ccccc4)CC3)ccc2C1=O,81.2%
10,COC(=O)c1ccc2[nH]c(O)c(C(=Nc3ccc(N(C)C(=O)CN4CCN(C)CC4)cc3)c3ccccc3)c2c1,26%
11,S=c1nc(-c2ccccc2)oc(=NC2CCCCC2)n1C1CCCCC1,32.2%
12,CN(C)CCN1CCN(c2ncccc2C2Nc3ccccc3-n3cccc32)CC1 (stereo not given),101%
13,Cc1ccc(/C=C(\C#N)n2nc3cccc(F)c3n2)cc1,94.2%
14,CN1C(=O)CNC(=O)[C@H](NC(=O)c2nc3ccccc3cc2O)CSSC[C@H]1C(=O)NCCCc1nc2ccccc2cc1O,86.2%
15,N/C(=N\c1nc2ccccc2s1)NC(=O)Nc1cccc2ccccc12,32.9%
16,CCN1C(=O)N(CC)C2Nn3c(s/c(=C4\C(=O)N(CCC(C)C)c5ccccc54)c3=O)=NC21 (stereo not given),86%
17,O=C(CCOCCNC(=O)COc1ccc2c(c1)OCC(c1ccc(F)cc1)C2=O)NCCCC(O)(P(=O)(O)O)P(=O)(O)O (stereo not given),104%
18,Clc1ccc(C(/C=C/c2sc(Cl)nc2Cl)=N/Nc2cc(Cl)cc(Cl)c2)cc1,104%
19,NC1CCN(c2nc(Nc3cccc(C(F)(F)F)c3)c3c(=O)[nH]ccc3n2)CC1,-44.7% (active)
20,O=C(Nc1c2ccccc2nc2ccccc12)c1ccccc1CN1C(=O)c2ccccc2C1=O,31.3%
